# Measured values published in publication PMC12136788.
# Positions count from the first letter of the chain named. The full ranking holds about 24,000 sequences; the median of “enrichment r” is about 0.99, and the highest 2% start at about 3.7. This excerpt belongs to a sample that is enriched for the highest values.
# T1: UNK ZnF1-3 (human, UniProt Q9C0B0 31-174)
# T1 sequence: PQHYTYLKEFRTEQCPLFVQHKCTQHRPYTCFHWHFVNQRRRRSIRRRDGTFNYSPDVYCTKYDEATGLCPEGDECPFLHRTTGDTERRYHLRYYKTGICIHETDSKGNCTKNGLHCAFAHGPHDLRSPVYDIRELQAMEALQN
# B1: chr9:4385736:4385737:+_ENSMUSG00000041124_ENSMUST00000047173|mus_hu|FALSE|FALSE (ssRNA)
# RNA: GGGAGUUCUACAGUCCGACGAUCAUAUUUUGGGUUGGAAAAUUCUUUACUGAGUGUGGGGGGGUGUUGAGGAGGUAUGCAUUGCACAGUAGCAACCUUUUCCCCACCCCAGUUUUGACAACCCAACAUGUCUCCAGACAUCACCAACAGAGGAUUGAGCAUCA
# B2: chr2:27535424:27535425:-_ENSG00000115204_ENST00000380044|hu_mus|FALSE|FALSE (ssRNA)
# RNA: GGGAGUUCUACAGUCCGACGAUCUUUGGCCCAAUUGUCCUGGGCUGACAUUCCAUUGAGUAUCCCGACCAGUGGGAGAAAGCAGCCUAGGAAACAUGGGGCAAAGCCCCCCUGAUCUAACAACAUCUUCUUCAGUGCAUGCACCAACAGAGGAUUGAGCAUCA
# B3: chr2:17897474:17897475:-_ENSG00000163029_ENST00000351948|hu_mus|FALSE|FALSE (ssRNA)
# RNA: GGGAGUUCUACAGUCCGACGAUCUAUUGCUUCCAGAAGAGCUGGAACAUGAGGACCAAAUCUUUUUAGUCGAUCAGUUUUACUAUCUUUCAGUUCUUUCAAUUGUCUCUGAUUAUAGUUGAGUGCAUGUCUCACUUCUAUAUCCAACAGAGGAUUGAGCAUCA
# B4: 8890394_8891644_3383_CDS_ENSG00000134313_ENST00000427284|human|control|control (ssRNA)
# RNA: GGGAGUUCUACAGUCCGACGAUCACCCUCAUGUAGAGGGAGCGGGGGGUACGCCAGUCCUCCAAUACUGAUCUGCUCUCUGGCAGCACGAACAUCUGCAAUAAUUUCCCGUAGUUUGGGAUCUAGGUUUACAGUGCAUGGCAACAACAGAGGAUUGAGCAUCA
# B5: chr4:2840174:2840175:+_ENSG00000087266_ENST00000503393|hu_hu|motif|central (ssRNA)
# RNA: GGGAGUUCUACAGUCCGACGAUCGAACUACGAUACAGCCAAACAAUGGAAGUUUUUAGCAAUGAACAUGCACAAACGGUACGGCGCACAGCAACAUGAAUAAAUCUCACAGACAUAAUAACGAGCCAAAGAAGCCAGCUGCCACAACAGAGGAUUGAGCAUCA
# B6: chr17:56552419:56552420:-_ENSMUSG00000013236_ENSMUST00000086828|mus_mus|mus_mus_mus_hu_False|38_48 (ssRNA)
# RNA: GGGAGUUCUACAGUCCGACGAUCAAAAAAUACACUAUUUAAAAAAAAUGAAAUGUCACGGGAUACAGUUACACUGAGAGUUUUAAAAAAAAAUAAGAAAAAAAAUGCAGCCCAGUGUCCCCAGGCUGCAGAGCGGGGAGGAGCCAACAGAGGAUUGAGCAUCA
# B7: chr17:56552419:56552420:-_ENSMUSG00000013236_ENSMUST00000086828|mus_mus|mus_mus_mus_hu_False|18_38 (ssRNA)
# RNA: GGGAGUUCUACAGUCCGACGAUCAAAAAAUACACUAUUUAAAAAAAAUGAAAUGUCACGGGAUACAGUUACACUGAGAGUUUUAAAAGAAAGCUGGAAAAAAAAUGCAGCCCAGUGGCAGGCAGGGGCAGAGCGGGGAGGAGCCAACAGAGGAUUGAGCAUCA
# B8: chr17:56552419:56552420:-_ENSMUSG00000013236_ENSMUST00000086828|mus_mus|mus_mus_mus_hu_False|8_38 (ssRNA)
# RNA: GGGAGUUCUACAGUCCGACGAUCAAAAAAUACACUAUUUAAAAAAAAUGAAAUGUCACGGGAUACAGUUACACUGAGAGUUUUAAAAGAAAGCUGGAAAAAAAAUGCAGCCCAGUGUCCCCAGGCUGAGUGCGGAAGAGGAGCCAACAGAGGAUUGAGCAUCA
# B9: chr17:56552419:56552420:-_ENSMUSG00000013236_ENSMUST00000086828|mus_mus|mus_mus_mus_hu_False|28_38 (ssRNA)
# RNA: B6 RNA with A88G, A92G, U93C, A94U, A95G, C107U, A108U, C112A, G114A, U115A
# B10: chr2:61719535:61719536:-_ENSG00000082898_ENST00000401558|hu_mus|FALSE|FALSE (ssRNA)
# RNA: GGGAGUUCUACAGUCCGACGAUCGUUUACUACUGUCUUCAAAAAUUUCCAGUGUGCUCUCAAAAAUCUUGGGUAUUGACCUACUAUGUACAUGAUAUUCGAUGCAAUAAUAGCUUUAUUAUCUUUGCCUCUUUUCUGCUCACACAACAGAGGAUUGAGCAUCA
# B11: chr2:48026839:48026840:+_ENSG00000116062_ENST00000540021|hu_hu|hu_hu_hu_mus_False|38_78 (ssRNA)
# RNA: GGGAGUUCUACAGUCCGACGAUCAUAGUGAGCCACUAGCGUCCUAAAUCUGGAACAAUGGCGAUCAUCCGAAAACUGGCCGAUGAAAAACUUGCCCAGUGAAGUAUCCACAAAGCAAACACCAUACACACGAGUGUGACCAGACAACAGAGGAUUGAGCAUCA
# B12: chr1:180251914:180251915:+_ENSMUSG00000026500_ENSMUST00000027781|mus_hu|FALSE|FALSE (ssRNA)
# RNA: GGGAGUUCUACAGUCCGACGAUCAGAUCCUAAUGAACCAUACAAUAUUGAAUGCCGGGCGCAGGGAGUAUUUUCAACAUCUAAAAAUCCUAGGAGCUUAAGGGACUUCCAAUAUGAUAAAUGUAACGACGUACAAGAUGCCUUCAACAGAGGAUUGAGCAUCA
# B13: 106713800_106713920_1116_CDS_ENSMUSG00000018363_ENSMUST00000103067|mouse|control|control (ssRNA)
# RNA: GGGAGUUCUACAGUCCGACGAUCCCUGCUCAUGUAAUUUCUAUGUCGCUGGGACCUGACUCUUCUCUCUGCUAGUCUGGGGUCUGAAGAAUGUCCACACGUUGCACCAUUUGUUCCAGUAAUUGGAGUAUUCUCAUCCACAAACAACAGAGGAUUGAGCAUCA
# B14: chr7:72441615:72441616:-_ENSMUSG00000030516_ENSMUST00000102592|mus_hu|FALSE|FALSE (ssRNA)
# RNA: GGGAGUUCUACAGUCCGACGAUCAAAAUUUUCAAAUGCAUAGCCAGAAAGAACAGAAAACCACCACUGCCCCUUGUCAAAAAAAAAAAAAAAGAAAAGAAAAGAAAAGAAAAAAAUAUCCCCAAAUCACACCACUAUUUUCUUCAACAGAGGAUUGAGCAUCA
# B15: chr17:56552419:56552420:-_ENSMUSG00000013236_ENSMUST00000086828|mus_mus|mus_mus_mus_hu_False|38_58 (ssRNA)
# RNA: B6 RNA with G77C, G79C, U81A, A88G, A92G, U93C, A94U, A95G
# B16: 173052199_173052319_2237_3pUTR_ENSMUSG00000038400_ENSMUST00000036248|mouse|control|control (ssRNA)
# RNA: GGGAGUUCUACAGUCCGACGAUCCUGUAUCCACCUGGCACCAAAUUCGGGGACUGCUUUGGCUUUGGGGAUGCACCUUGCCCCCAAACACUGAACCUUCAUAGUUUUUGUGUUUUAAAGAGGAAGAAAAAAAAAAAAACUAAGCAACAGAGGAUUGAGCAUCA
# B17: chr2:48035047:48035048:-_ENSG00000138081_ENST00000403359|hu_hu|motif|central (ssRNA)
# RNA: GGGAGUUCUACAGUCCGACGAUCACAAAAUUGCAGCUUAUUUUCUUCACUUCUGUCCCUUCAAGUCUUUACACAGUAAUGCGGAAACACCCAGCUUUGAGAUCCUGAGUCAAUAUAUUGCCACUUUCUUUUUGGUAGCUUGAGCAACAGAGGAUUGAGCAUCA
# B18: 14336767_14358337_2061_CDS_ENSG00000038382_ENST00000344204|human|control|control (ssRNA)
# RNA: GGGAGUUCUACAGUCCGACGAUCAUACACGUCGUCCAGCAGCUCCUUCUGCAGCUCCUCCAGCCACGUCCACAGCUCUUUCACAUGGGUGUGAAAGGACACUGACAUGUCCAGUAGGAUCUUUCGCUGCUCAACACGCCGAACCAACAGAGGAUUGAGCAUCA
# B19: chr10:7433921:7433922:+_ENSMUSG00000040021_ENSMUST00000165952|mus_mus|FALSE|FALSE (ssRNA)
# RNA: GGGAGUUCUACAGUCCGACGAUCGCUUUGUGUAUGUUAGGCAAGUGCUCUACCACUGAGCCAUAUCCUUAGCCCCUAGAAAAUGUACUUUCUUAGUGAGUACAUACACGUAAAUUAAAAAAAAAAAUUACAAACUGAAAAUAACAACAGAGGAUUGAGCAUCA
# B20: chr10:7433921:7433922:+_ENSMUSG00000040021_ENSMUST00000165952|mus_mus|motif|central (ssRNA)
# RNA: B19 RNA with U76G, A77G
# B21: chr2:71272186:71272187:+_ENSMUSG00000027018_ENSMUST00000028408|mus_mus|FALSE|FALSE (ssRNA)
# RNA: GGGAGUUCUACAGUCCGACGAUCCUGUGCCUGUAUUGCCAUAUCUUCACUGAAUCCUUGCAGUAAUCUUUCCCGGGAGAAACUGGGCAAAAAUUGACAAAACUUCACAAGCACAAAGUCUCUUAGUUUCAAAUAGCUUCUGGACAACAGAGGAUUGAGCAUCA
# B22: chr7:117185563:117185564:+_ENSMUSG00000066232_ENSMUST00000084731|mus_mus|FALSE|FALSE (ssRNA)
# RNA: GGGAGUUCUACAGUCCGACGAUCGGGCUUCAGGUUCUUCCACGUAAGUGCAUGGGAAACUCCUUGAUUAAUAUAAUUUAAUGUCUGCUGUAAAACUCGAGGCGCCAUAUAUUGUUUUUCCUUGUACUGAUAUAACACUUUCAACAACAGAGGAUUGAGCAUCA
# Target: T1, UNK ZnF1-3
# Test: nsRBNS (natural sequence RNA bind-n-seq); RBNS binding buffer (assumed for nsRBNS): 25 mM Tris pH 7.5, 150 mM KCl, 3 mM MgCl2, 0.01% Triton X-100, 500 ug/ml BSA, 20 U/ml SUPERase-In, 4 C; UNK is unkempt and MSI1 is Musashi-1; names of the RNAs are library labels; protein concentration not given here; high values mean tight binding
row,Binder,binding signal [enrichment R]
1,B1,0.462
2,B2,0.82
3,B3,0.468
4,B4,0.796
5,B5,2.12
6,B6,12.3
7,B7,5.96
8,B8,6.02
9,B9,5.83
10,B10,0.747
11,B11,1.33
12,B12,1.57
13,B13,0.982
14,B14,5.91
15,B15,9.74
16,B16,2.34
17,B17,0.585
18,B18,0.394
19,B19,8.06
20,B20,5.64
21,B21,1.25
22,B22,1.59
